Substitutions are numbered along the chain they refer to. In all, about 5,800 sequences were measured (“enrichment r”: median about 0.54, highest 2% from about 16 on). The list comes from a sample in which the highest values are over-represented; it also holds similar and randomly drawn sequences.
B1: chr11:46542767:46542868:-|CDS|ENSG00000110497|msi1|total|mutant (ssRNA)
RNA: GGGAGUUCUACAGUCCGACGAUCAACACGCUCCGCAACCUCAGUCUGGGUCCUACCCGCCGCUCUUUGGGAGGGCCUCUGUCCCGCCACCCUUCCCGGUAUCACCGAGAAACCGCUCCUGGGUUGACAGGAUCUGAGUGGACCCAACAGAGGAUUGAGCAUCA
B2: chrX:21994482:21994713:+|3pUTR|ENSG00000102172|msi1|total|mutant (ssRNA)
RNA: GGGAGUUCUACAGUCCGACGAUCCAGCUGAAGGAUGGUCCGACAGCACAGCGAAGACUGCUAAAUGCACUGACCCCCCCCAUCCGAAUGUGAUUUUUGUUCCUUUUUAUUUCUCUGUGGGCUUUUGUUUUUGUUUUUGUUUUGCAACAGAGGAUUGAGCAUCA
B3: chr19:41261474:41261596:+|3pUTR|ENSG00000167601|msi1|total|mutant (ssRNA)
RNA: GGGAGUUCUACAGUCCGACGAUCUCUAAAGGUCCACAGGUCCCGACUAUCCGGUGCAAUUUCAAGGUUCUAACCCUAUACUGCCGUAUUCUUUGGGGUGCCCCUCUCCUUCUCCGCUAUCAUUGCUUCCUCCUCCCCAACUGUCAACAGAGGAUUGAGCAUCA
B4: ENSG00000198589:be:win_4151|CDS|ENSG00000198589|bound_else_gene|NA|bound_elsewhere_windowed (ssRNA)
RNA: GGGAGUUCUACAGUCCGACGAUCCGGCUACACAUGAACUGGAAAAUAUUGAACCUACUCAAGGCCUUUCAAUAGAAGCCUCUGUGACAUUUUUGCAGAGGCUAAUUAGCCUUGUGGAUGUGCUUAUAUUUGCAAGUUCUCUUGCAACAGAGGAUUGAGCAUCA
B5: ENSG00000198589:be:win_9651|3pUTR|ENSG00000198589|bound_else_gene|NA|bound_elsewhere_windowed (ssRNA)
RNA: GGGAGUUCUACAGUCCGACGAUCCUUCAAGUGGUCCCUCUUUUUUUCCUACACACUCAGCUCUUCUCUAAAAGCAAGGAUUUGGAAUGAACAAUUCAGUUUGACAGAAAAAGCUGAAUAAAAUGGCAUCUGUAAUUGAAUUGUCAACAGAGGAUUGAGCAUCA
B6: chr13:20822168:20822271:-|CDS|ENSG00000132953|unk|total|mutant (ssRNA)
RNA: GGGAGUUCUACAGUCCGACGAUCUCGAAAAAUCAGAGAAGAUUCAGAUAUGGCACAAGAUUCUCUGCAGUGCCUUGCCCAGUCCGCUUCUCUUCAUGGACCCAUCUUCCCAGAUGAAGGAUCACAAGUUGAUUAUCCCGCACACAACAGAGGAUUGAGCAUCA
B7: ENSG00000136451:be:win_3201|3pUTR|ENSG00000136451|bound_else_gene|NA|bound_elsewhere_windowed (ssRNA)
RNA: GGGAGUUCUACAGUCCGACGAUCAACAGUUCUAGGGGGUUGAACUACAUAGUAAAAAAAUAAAAUAAAUAGUACUUAGUGUAAAAUAAUUUUAUAAAUGAUCUUUUGUACUUUAGGACAUUAAAUUGUACAACUUUUGUAUAUCAACAGAGGAUUGAGCAUCA
B8: chr4:65323451:65323552:-|3pUTR|ENSG00000145242|msi1|FALSE|unique (ssRNA)
RNA: GGGAGUUCUACAGUCCGACGAUCAUCAAGAAAAAGUACAAUACAGGGUGUAUAUUUAUUUUUUGUGUUAUAAAGUUUACUUUUAGUUGCUCUUCUAGAGAUUAUUAGGUAAUAAAUGUGUAUAUACUGUAUAAUUUGCAAUAUCAACAGAGGAUUGAGCAUCA
B9: chr20:1375301:1375603:-|CDS|ENSG00000088832|control|control|control (ssRNA)
RNA: GGGAGUUCUACAGUCCGACGAUCGGUAUGCUCUCUCAUUUGUUUUGUUUUGCUUUCUAGUAUUUACCUUUUAUAUUUUUUUAUAGGUGGCAUAUUUAUACGGUUCAAAAAUAAAAAAAGUGAAAAGUCUCACCCUCAUGCCAUCAACAGAGGAUUGAGCAUCA
B10: chr1:232398519:232398625:-|3pUTR|ENSG00000116991|unk|total|mutant (ssRNA)
RNA: GGGAGUUCUACAGUCCGACGAUCACAGCCGUUUUAUUUCCACAGCCACAUUACCACCGCAAUAAGAAAGGAGGCACCGUACACCGUUGGAAAAGCUUUGUGGGGGGAUUAAAAAAAAAAAAAAGCACUGUUGUGUUUAACACUCAACAGAGGAUUGAGCAUCA
B11: chr18:68676332:68676434:-|3pUTR|ENSG00000166479|msi1_unk|FALSE|overlapping (ssRNA)
RNA: GGGAGUUCUACAGUCCGACGAUCAUCAAGAUUAUGAGGUUAAAAAUAAUGUGGUUUUAUAUAGCAUAGUGGUUUUAUUUUGUUAGUUAUUUUUAAAGGAGAAGAAAUGUUACUUUUUAACUUUAUACUCAGUUGCAUUAUCAUCAACAGAGGAUUGAGCAUCA
B12: chr19:34469546:34469571:+|3pUTR|ENSG00000126261|msi1_unk|total|mutant (ssRNA)
RNA: GGGAGUUCUACAGUCCGACGAUCGUUGCCUUUUUAAUGUAAAUACCCGCCGGUAUCAUUAACCGUUUCAAAAUAUUGUGGUUCCGUAAAGUUGAUACCUGGUUAUAAAUAUUAUGCCUUUAUUUUUGGCCCGAAGAAGAAUUACAACAGAGGAUUGAGCAUCA
B13: ENSG00000198589:be:win_801|CDS|ENSG00000198589|bound_else_gene|NA|bound_elsewhere_windowed (ssRNA)
RNA: GGGAGUUCUACAGUCCGACGAUCUCAUUUUGUUGGAGGCUGUUUGAUUGUAACAUCAAUAAAGUCAAAAGGAAAAGGCUUUCAACACUGUGUGAAAUUUGAUUUCAAGCCACAAAAGUGGUAUAUGGUUACCAUAGUACACAUCAACAGAGGAUUGAGCAUCA
B14: chr18:68676332:68676434:-|3pUTR|ENSG00000166479|msi1_unk|total|mutant (ssRNA)
RNA: B11 RNA with U61C, A62C, U66C, A67C, U83C, A84C
B15: chr1:232398519:232398625:-|3pUTR|ENSG00000116991|unk|FALSE|unique (ssRNA)
RNA: B10 RNA with C28U, C29A, C56U, C57A, C76U, C77A, C83U, C84A
B16: ENSG00000136451:be:win_3151|3pUTR|ENSG00000136451|bound_else_gene|NA|bound_elsewhere_windowed (ssRNA)
RNA: GGGAGUUCUACAGUCCGACGAUCUGAGACAGACUUCCUACAUCAGGGACAGGUAUCUGUGUGUCAUUAUACAAAACAGUUCUAGGGGGUUGAACUACAUAGUAAAAAAAUAAAAUAAAUAGUACUUAGUGUAAAAUAAUUUUACAACAGAGGAUUGAGCAUCA
B17: ENSG00000136451:be:win_3251|3pUTR|ENSG00000136451|bound_else_gene|NA|bound_elsewhere_windowed (ssRNA)
RNA: GGGAGUUCUACAGUCCGACGAUCCUUAGUGUAAAAUAAUUUUAUAAAUGAUCUUUUGUACUUUAGGACAUUAAAUUGUACAACUUUUGUAUAUAUAAAAGCUUAGGAACUUUCUGUUUAGCAGGAAGGCAACACAUUCCUACACAACAGAGGAUUGAGCAUCA
B18: chr19:34469546:34469571:+|3pUTR|ENSG00000126261|msi1_unk|FALSE|overlapping (ssRNA)
RNA: B12 RNA with C49U, C50A, C62U, C63A, C83U, C84A, C130U, C131A
B19: chr16:46660370:46660459:-|3pUTR|ENSG00000069329|msi1_unk|total|mutant (ssRNA)
RNA: GGGAGUUCUACAGUCCGACGAUCAAAAGGAAACCGCUCACCAUACUCCUUUCCAUGUACAUCCAGUGAGGGUUUUAUUACGCCCGGUUUCCCUUCCACCGAUUGUGCCUUUCAGAAAUGCUGAGGCCGGUUUCCCAUUUCUUACAACAGAGGAUUGAGCAUCA
B20: chr8:48920054:48920155:-|CDS|ENSG00000019549|unk|FALSE|unique (ssRNA)
RNA: GGGAGUUCUACAGUCCGACGAUCACCUAUUCAACUUUUUCUGGGCUGGCCAAACAUAAGCAGCUGCACUGCGAUGCCCAGUCUAGAAAAUCUUUCAGCUGUAAAUACUGUGACAAGGAAUAUGUGAGCCUGGGCGCCCUGAAGCAACAGAGGAUUGAGCAUCA
B21: ENSG00000136451:be:win_351|CDS|ENSG00000136451|bound_else_gene|NA|bound_elsewhere_windowed (ssRNA)
RNA: GGGAGUUCUACAGUCCGACGAUCUACCAUCGCUGGGGACAGCAGCCGAACUUCGUUGGUCUCGACCAUUGCAGGCAUCUUGUCAACAGUCACUACAUCUUCCUCGGGCACCAACCCCAGUAGCAGUGCCAGCACCACAGCUAUCAACAGAGGAUUGAGCAUCA
B22: chr8:103427116:103427218:+|CDS|ENSG00000164934|unk|total|mutant (ssRNA)
RNA: GGGAGUUCUACAGUCCGACGAUCGUAUACUGGGAUUGAUCAUCACUGGAAAGAAGCUGUUUUUGCCACAUGUGGACAGCAAGCCGACAUUUGGGAUGAACAAAGAACUAAUCCUAUAUGUUCAAUGACCUGGGGAUUUGACAGCAACAGAGGAUUGAGCAUCA

target: MSI1 full-length (mouse, UniProt Q61474 1-362); test: nsRBNS (natural sequence RNA bind-n-seq); RBNS binding buffer (assumed for nsRBNS): 25 mM Tris pH 7.5, 150 mM KCl, 3 mM MgCl2, 0.01% Triton X-100, 500 ug/ml BSA, 20 U/ml SUPERase-In, 4 C; UNK is unkempt and MSI1 is Musashi-1; names of the RNAs are library labels; protein concentration not given here; high values mean tight binding
Sequence (Q61474 whole entry): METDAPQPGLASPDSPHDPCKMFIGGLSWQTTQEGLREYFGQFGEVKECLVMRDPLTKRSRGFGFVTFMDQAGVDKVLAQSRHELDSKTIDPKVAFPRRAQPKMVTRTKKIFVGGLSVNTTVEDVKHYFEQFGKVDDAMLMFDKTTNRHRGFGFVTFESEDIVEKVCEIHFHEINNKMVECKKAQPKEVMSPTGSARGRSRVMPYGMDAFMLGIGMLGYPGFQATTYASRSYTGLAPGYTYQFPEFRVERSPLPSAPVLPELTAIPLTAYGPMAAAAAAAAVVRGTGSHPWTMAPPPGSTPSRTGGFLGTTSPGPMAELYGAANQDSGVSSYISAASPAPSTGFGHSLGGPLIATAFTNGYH

Row | Binder | binding signal
1 | B1 | 0.529 enrichment R
2 | B2 | 0.697 enrichment R
3 | B3 | 0.848 enrichment R
4 | B4 | 0.181 enrichment R
5 | B5 | 0.318 enrichment R
6 | B6 | 0.303 enrichment R
7 | B7 | 23.1 enrichment R
8 | B8 | 11.9 enrichment R
9 | B9 | 2.12 enrichment R
10 | B10 | 0.46 enrichment R
11 | B11 | 69.1 enrichment R
12 | B12 | 1.89 enrichment R
13 | B13 | 0.264 enrichment R
14 | B14 | 0.295 enrichment R
15 | B15 | 18.4 enrichment R
16 | B16 | 15.5 enrichment R
17 | B17 | 10.7 enrichment R
18 | B18 | 35.8 enrichment R
19 | B19 | 0.39 enrichment R
20 | B20 | 0.478 enrichment R
21 | B21 | 0.413 enrichment R
22 | B22 | 0.362 enrichment R
